Compound activity deposited in PubChem by National Center for Advancing Translational Sciences (NCATS).
Shown are actives, neighbours in structure and some others; about 2.8% of the full set was active somewhere.
HttQ103 aggreg: inhibitors of mutant huntingtin aggregate formation in PC12 cells | Potency, µM (top dose mostly 46.1 µM), for the others: top-dose activity change, negative = inhibition, actives largely listed as inhibitors | PC12 HttQ103-GFP aggregates, Acumen cytometry, 40 h | 220,000 tested, 1.1% active | AID 1688; note: % is set by controls: 0 for no effect and ±100 for the full control effect; nearly all actives have a fitted effect of over 60% in size
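Huntingtin Q103 exon 1–GFP aggregates in induced PC12 cells (100 nM tebufenozide) were quantified by cytometry from lysates, with compounds dosed in titration.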
HepG2 tox-1: kills HepG2 cells in TGF-b inhibitor counter-screen; 410,000 tested, 0.76% active; Potency, µM (doses to about 46.1 µM), without a hit: at the highest dose activity change, negative = cytotoxicity, hits mostly cytotoxic; AID 588856; HepG2 CAGA-GFP viability, ATP luminescence, 18 h
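CellTiter-Glo luminescence gave cytotoxicity after 18 hours at 37 degrees C. The cells were HepG2 CAGA-GFP in 1% FBS DMEM, stimulated with 500 pg/mL TGF-beta after compound addition. %Activity was normalised to no-cell wells (complete cell-killing) and DMSO (no toxicity), and curves were fitted and classified.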
TGFb inhibitor: TGF-b pathway inhibition. HepG2 CAGA-GFP TGF-b/SMAD3 reporter, GFP fluorescence, 18 h; TGF-beta stimulated, 500 pg/mL final. Potency, µM (series often up to 46.1 µM), without a hit: top-dose activity, negative = inhibition, most hits filed as inhibitors. 410,000 tested, 1.2% active. AID 588855; note: % is set by controls: 0 for no effect and ±100 for the full control effect; nearly all actives have a fitted effect of over 65% in size
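Smad-responsive CAGA-GFP expression was quantified in HEPG2 cells exposed to compounds and 500 pg/mL final TGF-beta for 18 h at 37 degrees C; unstimulated wells defined full inhibition.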
ATXN2 expr inh: ATXN2 expression inhibition. 360,000 tested, 0.72% active. AID 1745845. Potency, µM (highest dose often 57 µM), inactives show top-dose activity change, negative = inhibition, most hits filed as inhibitors. HEK-293 ATXN2-luciferase reporter, luminescence, 24 h; note: % is set by controls: 0 for no effect and ±100 for the full control effect; nearly all actives have a fitted effect of over 55% in size
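qHTS (up to 57 uM final) was run with 24 h compound exposure of reporter cells at 37 °C. Each well was multiplexed: SteadyGlo luminescence measured ATXN2-luciferase expression after a fluorogenic Gly-Phe-AFC viability readout (25 uM final).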
S2 tox: viability counter-screen for ATXN expression inhibitors; S2 cells (HEK-293 line with an ATXN2-luciferase reporter) viability, CellTiter-Fluor protease fluorescence, 24 h; AID 651635; Potency, µM (titrated, usually from 56.7 µM), most hits filed as cytotoxic; 400,000 tested, 0.49% active; note: nearly all actives have a fitted effect of over 40% in size
HTT ATP protect: protects HTT-Q103 PC12 cells, measured by ATP. PC12 HTT-Q103 induced, cytoprotection, ATP luminescence, 40 h. Potency, µM (doses to about 56.4 µM), without a hit: cytoprotection (ATP increase), hits mostly activators. 230,000 tested, 0.14% active. AID 1471; note: % of control where 0% means no effect; nearly all actives have a fitted effect of over 45% in size
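Quantitative HTS on tebufenozide-induced (100 nM) PC12 cells expressing HTTQ103 exon 1–GFP; compounds tested as a concentration series; survival measured via cellular ATP.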
TGFb CAGA inh: confirmation of TGF-b signaling inhibitors in HepG2 reporter cells | shares compounds with TGFb inhibitor | HepG2 CAGA-GFP TGF-b reporter, GFP fluorescence, 18 h; cells stimulated with TGF-beta, 500 pg/mL | Potency, µM (doses to about 46.1 µM), inactives show at the highest dose activity, negative = inhibition, usual class: inhibitors | 1,600 tested, 63% active; note: % is set by controls: 0 for no effect and ±100 for the full control effect; nearly all actives have a fitted effect of over 65% in size
HepG2 tox-2: HepG2 cytotoxicity, TGF-b inhibitor counterscreen. AID 720535. HepG2 CAGA-GFP viability, ATP luminescence, 18 h; cells stimulated with TGF-beta, 500 pg/mL. 1,600 tested, 27% active. shares compounds with TGFb inhibitor. Potency, µM (titrated, usually from 46.1 µM), for inactives: top-dose activity, negative = cytotoxicity, actives largely listed as inhibitors; note: % is set by controls: 0 for no effect and ±100 for the full control effect; nearly all actives have a fitted effect of over 70% in size
TGFb CCL64 inh: TGF-b inhibition, CCL64 orthogonal assay; Potency, µM (titrated, usually from 46.1 µM), for inactives: at the top dose activity, negative = inhibition, actives largely listed as inhibitors; 1,600 tested, 41% active; shares compounds with TGFb inhibitor; AID 720536; CCL64 CAGA-GFP reporter, TGF-b stimulated, GFP fluorescence, 18 h; note: nearly all actives have a fitted effect of over 65% in size
TGFb COP inh: validation of TGF-b inhibitors in HepG2 COP promoter reporter; shares compounds with TGFb inhibitor; HepG2 COP-GFP TGF-b reporter, GFP fluorescence, 18 h; cells stimulated by added recombinant TGF-beta; Potency, µM (titrated, usually from 46.1 µM), for inactives: top-dose activity, negative = inhibition, usual class: inhibitors; 1,600 tested, 3% active; AID 720537; note: nearly all actives have a fitted effect of over 70% in size
The depositor's hits bear a star; i = inactive; u = inconclusive; x = not tested or not shown; ! = a repeat was not active; [ ] = dose if it differs, or a comment. Calls come from the whole dose curve; as a rule, active = well fitted curve in the direction sought with a large enough effect; inconclusive = small, poorly fitted or top-dose-only effect, or another doubt; inactive = no such curve, though single readings can be large; an effect the other way counts as inactive or inconclusive. Potency is the fitted concentration of half-maximal effect.

SMILES | HttQ103 aggreg | HepG2 tox-1 | TGFb inhibitor | ATXN2 expr inh | S2 tox | HTT ATP protect | TGFb CAGA inh | HepG2 tox-2 | TGFb CCL64 inh | TGFb COP inh
CC(=O)N(C1=C(Cl)C(=O)c2ccccc2C1=O)C1CCCCC1 | u | -88.6% | 2.82µM* | u | x | -48.0%[10 µM] | 3.26µM* | 8.2µM* | 4.61µM* | 10.3µM*
CN(C(=O)/C=C/c1ccc([N+](=O)[O-])s1)c1ccccc1 | 10.3%[9.22 µM] | 11.2µM* | 10µM* | u | x | u | 23.1µM* | u | 20.6µM* | u
Oc1c(CN2CCOCC2)cc(COCc2ccccc2)c2cccnc12 | u | -38.1% | 1µM* | 5.62µM* | i | -80.9%[10 µM] | -21.9% | u | 8.2µM* | 20.8%
O=C(NCCN1CCOCC1)c1cnn(-c2ncc3c(n2)-c2ccccc2CC3)c1C1CC1 | x | x | x | x | i | x | x | x | x | x
CN(CCCC1CCCC1)C(=O)c1cc(COc2ccc(F)cc2F)on1 | x | 2.8% | 10µM* | 2.1% | i | x | 20.6µM* | u | 25.9µM* | 24.6%
Cc1ccc2nc(Nc3nc(-c4ccccc4)cc(=O)[nH]3)nc(C)c2c1 | 7.6% | 2.7% | u | -25.1% | i | -49.9% | x | x | x | x
Cc1cccc(/C=C/C(=O)c2ccc([N+](=O)[O-])o2)c1 | x | 10µM* | 2.24µM* | 10µM* | 10µM* | x | 3.26µM* | 5.17µM* | 2.06µM* | u
COc1cc2nc(N(CCCN(C)C)C(=O)c3ccc(S(=O)(=O)N4CCc5ccccc54)cc3)sc2cc1OC | x | -32.7% | -13.4% | -13.6% | i | x | x | x | x | x
O=C(Nc1cccc(Cl)c1)Nc1csc([N+](=O)[O-])c1 | -12.4%[9.22 µM] | 10µM* | u | u | u | 18.4%[10 µM] | 10.3µM* | 16.4µM* | 9.2µM* | 76.4%
CCCCC[C@H]1CN(CCc2ccccc2)C(=O)[C@@H]1CC(=O)NCc1ccc(OC)cc1 | x | 7.08µM*! | 10µM* | -28.1% | i | x | u | -26.8% | u | 28.4%
COc1cc2nc(N(C)C)c(CNCc3cccc4ccccc34)cc2c(OC)c1OC | x | x | x | x | i | x | x | x | x | x
COc1ccc(C(=O)NN(C)c2nc(C(F)(F)F)nc3ccccc23)cc1 | u | -22.8% | u | 26.7% | u | x | u | -16.5% | u | -15.0%
Cc1ccc(S(=O)(=O)N2CCN(c3ccc(C(F)(F)F)cc3[N+](=O)[O-])CC2)cc1 | 19.0% | -23.5% | u | -29.9% | i | -10.3%[10 µM] | x | x | x | x
CC[C@H](C)C1OC(=O)[C@@H](C)[C@@H](CC)NC(=O)[C@H](C)N(C)C(=O)C(C)(C)C(=O)C(C)NC(=O)[C@H](Cc2ccc(OC)cc2)N(C)C(=O)[C@H](C(C)C)N(C)C(=O)CNC(=O)[C@H](CC(C)C)N(C)C(=O)CNC1=O (stereo partly specified) | x | 4.0% | 0.501µM* | u | u | x | 1.03µM* | u | 1.3µM* | 46.8%
Cc1csc2c(N3CCN(C(=O)c4ccc(C(C)(C)C)cc4)CC3)ncnc12 | 26.6%[9.22 µM] | -37.7% | 11.2µM* | x | i | 18.4%[10 µM] | 9.2µM* | -21.0% | u | 11.2%
